The results in this text go back to PubChem BioAssay.

Structures are written as SMILES. The source made the active and inactive calls. Unless noted, no rule for the calls is given here.

Assay [1] has as its system Wnt5a (protein binding on small-molecule microarray). In words: small molecules binding Wnt5a protein – biophysical, small-molecule microarray, 635/667 nm fluorescence, primary screen (AID 1142).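 Also: fluorescence read at 667 nm with signal to noise per printed feature.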 The conditions noted are these: 635 nm fluorescence, higher = more signal.
A short description of assay [2]: ATP-based viability of Huh7 replicon cells – cell-based, CellTiter-Glo luminescence, basal, 48 h, cytotoxicity control for HCV replication inhibitor project, primary screen (AID 1143).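 Also: Huh7 hepatoma cells carrying a hepatitis C replication reporter with no stimulus; test concentration not given here.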 The conditions noted are these: higher = more signal, called active from +8 up or from −8 down. (In general: A replicon is a self-replicating genome or part of one, used to study replication in cells.)

Assay [3] is described as follows: Pseudomonas biofilm growth suppression – PAO1 strain, BacTiter-Glo luminescence, LB-PBS, primary screen (AID 1144). Particulars: P. aeruginosa PAO1 biofilm, 12 h, higher = more signal.
Assay [4] in a line: basal CRE-LacZ reporter activity in PC12 – cell-based, unstimulated, primary screen (AID 1145). Particulars: no forskolin, luminescence, 4.5 h, higher = more signal, called active from +8 up or from −8 down.
A short description of assay [5]: forskolin-driven CRE-LacZ activity in PC12 – cell-based, CRE-LacZ reporter, forskolin-stimulated, primary screen (AID 1146).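 Also: PC12 cells with 6xCRE LacZ reporter stimulated by forskolin 10 µM; beta-galactosidase reporter signal reflecting CREB driven transcription.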 The conditions noted are these: luminescence, 4.5 h, higher = more signal, called active from +8 up or from −8 down.
In assay [6] the target is Streptavidin (Streptomyces avidinii) (UniProt P22629). Kind of assay: compounds binding control protein streptavidin – biophysical, small-molecule microarray, 635/667 nm fluorescence, artefact control for SMM compound annotation, primary screen (AID 1147).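 Also: signal reflects streptavidin binding to arrayed compounds as a control protein.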 Particulars: higher = more signal.
Assay [7] in a line: probe aInhba binding on compound microarray – biochemical, small-molecule microarray, 635/667 nm fluorescence, primary screen (AID 1148).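 Also: score merges 667nm spot fluorescence with signal-to-noise for antibody binding to printed compounds.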 The conditions noted are these: higher = more signal.
Assay [8] concerns the target Torsin-1A (Homo sapiens) (UniProt O14656). In words: TOR1A wild-type binding on microarray – cell lysate, small-molecule microarray, lysate, 635/667 nm, primary screen (AID 1149). The conditions noted are these: COS7 hTOR1A-WT lysate, 635 nm fluorescence, higher = more signal.
For assay [9] the target is unchanged. Kind of assay: torsin A mutant lysate binding on microarrays – cell lysate, small-molecule microarray, COS7 lysate, 635/667 nm fluorescence, primary screen (AID 1150).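 Also: score pools 667 nm emission and signal to noise measuring lysate protein binding.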 Particulars: COS7 hTOR1A mutant lysate, 635 nm fluorescence, higher = more signal.
Assay [10] has as its system Sonic hedgehog protein (Shh). Kind of assay: Sonic hedgehog microarray binding compounds – biochemical, small-molecule microarray, 635/667 nm fluorescence, primary screen (AID 1151).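 Also: Shh protein binding to compounds spotted on small-molecule microarray slides; score combines spot fluorescence intensity with signal-to-noise across triplicate slides.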 The conditions noted are these: 635 nm fluorescence, higher = more signal.

Streptavidin (Streptomyces avidinii), sequence (P22629 whole entry, looked up): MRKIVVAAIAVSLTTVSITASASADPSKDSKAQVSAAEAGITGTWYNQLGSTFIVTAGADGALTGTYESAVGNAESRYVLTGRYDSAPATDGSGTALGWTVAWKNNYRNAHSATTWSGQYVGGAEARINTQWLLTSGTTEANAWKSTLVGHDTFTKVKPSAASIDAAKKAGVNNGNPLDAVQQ
Torsin-1A (Homo sapiens), sequence (O14656 whole entry, looked up): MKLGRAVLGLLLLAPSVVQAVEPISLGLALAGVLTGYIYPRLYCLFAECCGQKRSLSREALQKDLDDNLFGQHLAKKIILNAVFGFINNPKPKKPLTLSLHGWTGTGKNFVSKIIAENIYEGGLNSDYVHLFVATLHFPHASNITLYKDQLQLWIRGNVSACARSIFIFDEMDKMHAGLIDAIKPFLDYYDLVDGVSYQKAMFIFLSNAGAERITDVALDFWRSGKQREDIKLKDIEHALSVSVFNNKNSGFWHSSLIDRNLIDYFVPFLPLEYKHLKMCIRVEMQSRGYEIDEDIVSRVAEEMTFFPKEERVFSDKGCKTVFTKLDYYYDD

Turning to `COc1ccc([Si](C)(C)[C@H]2[C@H](CC(=O)N3Cc4ccccc4C[C@H]3CO)O[C@@]3(C(=O)N(c4ccccc4)c4ccccc43)[C@@H]2C)cc1`, the composite z-score in assay [1] was found to be 0.479; in [6], 0.968; in assay [7] it was 0.0342; in the assay with Torsin-1A (Homo sapiens) [8], 1.57; with Torsin-1A (Homo sapiens) [9], 0.862; in assay [10] it was 2.04. Also, the z-score in assay [2] was -5.64 (inactive); in assay [3] it was 0.449 (inactive); in [4], 3.6 (inactive); in assay [5] it was -1.16 (inactive).

`C=CCC(OC(C)=O)[C@@H]1[C@@H](N(Cc2cccc3ccccc23)C(=O)Cc2ccc(OC)cc2)c2cc(OCCCO)ccc2N1C(=O)c1ccc2ccccc2c1` (stereo not given in full): the composite z-score in assay [1] was -0.186; in [6] it was 0.172; in assay [7], -0.152; with Torsin-1A (Homo sapiens) [8], 0.794; in the assay with Torsin-1A (Homo sapiens) [9], -0.118; in [10], 0.239. In addition, the z-score in assay [2] was -3.04 (inactive); in assay [3], -0.719 (inactive); in assay [4] it was 0.0458 (inactive); in assay [5], -0.383 (inactive).

On to `COC(=O)C(CC#Cc1ccc2c(c1)[C@]1(C(=O)N2)[C@H](C(=O)NC[C@H](O)c2ccccc2)[C@H]2C(=O)O[C@H](c3ccccc3)[C@H](c3ccccc3)N2[C@@H]1c1ccccc1OCCO)C(=O)OC`, for which the composite z-score amounted to 0.649 in assay [1]; 0.703 in assay [6]; 0.0154 in assay [7]; 0.326 with Torsin-1A (Homo sapiens) [8]; 0.506 with Torsin-1A (Homo sapiens) [9]; 1.32 in assay [10]. The z-score in assay [2] was -6.04 (inactive); in assay [3], -1.21 (inactive); in [4], -0.671 (inactive); in assay [5], -0.276 (inactive).

In the case of `CCCC=C(CCC)[C@@H](NC(=O)OCC(C)C)c1ccc(C(=O)OC)cc1`, the composite z-score is -0.0326 in assay [1]; 0.153 in [6]; -0.154 in [7]; 0.841 with Torsin-1A (Homo sapiens) [8]; 0.104 with Torsin-1A (Homo sapiens) [9]; 0.23 in [10]. The z-score in assay [2] was -1.07 (inactive); in [3], 0.3 (inactive); in assay [4], -1.72 (inactive); in assay [5], 0.291 (inactive).

With `C=CCC(OC(C)=O)[C@@H]1[C@@H](N(Cc2ccc(-c3ccccc3)cc2)C(=O)c2cccc3ccccc23)c2cc(OCCCO)ccc2N1C(=O)Cc1ccc(OC)cc1` (stereo not given in full), the composite z-score in [1] is 0.0948; in assay [6], 0.0251; in [7] it was -0.0346; with Torsin-1A (Homo sapiens) [8], -0.476; in the assay with Torsin-1A (Homo sapiens) [9], 0.127; in [10], 0.586. Also, the z-score was -1.62 (inactive) in assay [2], 0.0108 (inactive) in assay [3], 0.498 (inactive) in [4] and -0.117 (inactive) in assay [5].

Consider `[N-]=[N+]=Nc1ccccc1C[C@@]1(C(=O)NCc2ccccc2)N=C(c2ccc(OCCCO)cc2)O[C@@H]1c1ccccc1N=[N+]=[N-]`, for which the composite z-score in assay [1] stood at 0.897; in [6], 0.905; in assay [7] it was 0.767; with Torsin-1A (Homo sapiens) [8] it was 0.123; with Torsin-1A (Homo sapiens) [9] it was 0.388; in assay [10] it was 0.473. Also, the z-score in assay [2] is -5.79 (inactive); in assay [3], -0.424 (inactive); in assay [4], 0.596 (inactive); in assay [5], -2.3 (inactive).

Consider `CC(C)(C)OC(=O)CC[C@@]1(C(=O)NCCN2CCOCC2)N=C(c2ccc(OCCCO)cc2)O[C@@H]1c1ccccc1CN=[N+]=[N-]`, for which the composite z-score is -0.119 in [1]; 1.01 in assay [6]; -0.0494 in [7]; -0.428 in the assay with Torsin-1A (Homo sapiens) [8]; 0.467 in the assay with Torsin-1A (Homo sapiens) [9]; -0.919 in [10]. Also, the z-score in assay [2] was 0.0704 (inactive); in assay [3] it was -0.495 (inactive); in assay [4] it was -0.277 (inactive); in assay [5], 0.54 (inactive).

Regarding `O=C(NCCN1CCOCC1)[C@@H]1c2ccccc2C(=O)N(Cc2ccccc2C(F)(F)F)[C@H]1c1ccc(CO)cc1`, the composite z-score was -0.316 in assay [1]; -1.12 in assay [6]; -0.224 in [7]; -0.691 in the assay with Torsin-1A (Homo sapiens) [8]; 0.0912 with Torsin-1A (Homo sapiens) [9]; -0.112 in assay [10]. The z-score in [2] was -0.0154 (inactive); in assay [3], 0.151 (inactive); in [4], 0.324 (inactive); in [5] it was -1.32 (inactive).

Regarding `CCOC(=O)C[C@H]1[C@H](OC(=O)Cc2ccc3c(c2)OCO3)[C@@H](NC(=O)c2ccc3ccccc3n2)c2cc(OCCCO)ccc2N1C(=O)Cc1ccc(OC)cc1`, the composite z-score was 0.0586 in assay [1]; 0.417 in assay [6]; -0.101 in [7]; 0.509 in the assay with Torsin-1A (Homo sapiens) [8]; 0.744 in the assay with Torsin-1A (Homo sapiens) [9]; 0.902 in assay [10]. The z-score in assay [2] was -1.01 (inactive); in assay [3] it was -0.885 (inactive); in assay [4] it was 3.29 (inactive); in assay [5], 0.637 (inactive).

As for `CCCC=C(CCC)[C@@H](NC(=O)c1ccc(C(F)(F)F)cc1)c1ccc(C(F)(F)F)cc1`, the composite z-score was 0.63 in [1]; 0.48 in assay [6]; 0.207 in assay [7]; 0.342 with Torsin-1A (Homo sapiens) [8]; 0.587 with Torsin-1A (Homo sapiens) [9]; -0.605 in [10]. Besides, the z-score is -2.78 (inactive) in [2], 0.429 (inactive) in [3], 0.779 (inactive) in [4] and 0.34 (inactive) in [5].

Consider `CCCCCCc1nc(Cc2cc(OC)c(OC)c(OC)c2)cc2c1[Si](C(C)C)(C(C)C)O[C@H]2c1ccccc1`, for which the composite z-score in assay [1] is -0.0493; in assay [6], 0.0406; in [7], -0.154; in the assay with Torsin-1A (Homo sapiens) [8] it was 0.128; in the assay with Torsin-1A (Homo sapiens) [9], -0.155; in assay [10], 1.19. Besides, the z-score in [2] is -2.1 (inactive); in [3], 0.129 (inactive); in [4], 0.367 (inactive); in assay [5] it was 0.0748 (inactive).

Take `CCOC(=O)C1=CC[C@@H](c2ccccc2)N(S(=O)(=O)c2ccc(C)cc2)[C@H]1c1ccccc1I`: the composite z-score is 0.296 in assay [1]; 0.864 in assay [6]; 0.849 in assay [7]; -0.315 in the assay with Torsin-1A (Homo sapiens) [8]; 0.507 with Torsin-1A (Homo sapiens) [9]; 0.239 in [10]. The z-score in assay [2] was -2.69 (inactive); in assay [3] it was 0.366 (inactive); in assay [4] it was 0.566 (inactive); in [5], -0.226 (inactive).
